# Test results: PubChem BioAssay (Tox21)
# Where “and” joins values, the source holds several entries; their conditions need not be identical. Identical values can stand only once. Records with an inconclusive call do not appear. A call without a number means that no potency is given here. The source holds several records for some structures; these can differ, active in one and inactive in another. Calls of active or inactive are those of the source. Unless noted, calls come from the whole dose curve; as a rule, active = well fitted curve in the direction sought with a large enough effect in the repeat runs; inconclusive = weak or mixed curves; inactive = no such curve, though single readings can be large; an effect the other way counts as inactive or inconclusive.
# Key:
# [1] = biological target: Estrogen receptor beta (Homo sapiens) (UniProt Q92731); assay: qHTS assay to identify small molecule agonists of the estrogen receptor beta (ER-beta) signaling pathway (AID 1259377; active = well fitted activation curve with a large enough effect in the signal ratio in the repeat runs, not every such curve was filed as active; the % refers to the signal ratio)
# How it was run: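 HEK293T ER-beta-UAS-bla; 2% charcoal-stripped FBS; cells pre-incubated 6 hr, compound 16 hr, 37C/5% CO2; LiveBLAzer B/G FRET substrate 2 h RT; fluorescence intensity read.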
# [2] = biological target: Estrogen receptor beta (Homo sapiens) (UniProt Q92731); assay: qHTS assay to identify small molecule antagonists of the estrogen receptor beta (ER-beta) signaling pathway (AID 1259378; active = well fitted inhibition curve with a large enough effect in the signal ratio in the repeat runs, not every such curve was filed as active; the % refers to the signal ratio; note: potency is the fitted concentration of half-maximal effect)
# How it was run: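 ER-beta-UAS-bla HEK293T (GripTite) cells in 2% charcoal-stripped FBS medium were preincubated 6 hr at 37C, dosed with compound, then stimulated with 1 nM E2 (final) for 16 hr; beta-lactamase reporter read by B/G FRET fluorescence after 2 hr substrate loading.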
# [3] = qHTS assay to identify small molecule agonists of the estrogen receptor beta (ER-beta) signaling pathway - cell viability counter screen (AID 1259380); note: nearly all actives have a fitted effect of over 30% in size; note: potency is the fitted concentration of half-maximal effect
# How it was run: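 ER-beta-UAS-bla HEK293T cells in medium with 2% charcoal-stripped FBS were preincubated 6 hr at 37C, dosed with compound in DMSO for 16 hr, then after the bla read, CellTiter-Glo was added for 30 min at room temperature; luminescence recorded.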
# [4] = qHTS assay to identify small molecule antagonists of the estrogen receptor beta (ER-beta) signaling pathway - cell viability counter screen (AID 1259382); note: series mostly up to about 92 µM; nearly all actives have a fitted effect of over 55% in size
# How it was run: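 ER-beta-UAS-bla HEK293T cells (2,000/well, 2% charcoal-stripped FBS) were pre-incubated 6 hr at 37C, then given compound plus 1nM final 17-beta-estradiol for 16 hr. Viability was read in the same wells by CellTiter-Glo luminescence after 30 min at room temperature.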
# [5] = biological target: Estrogen receptor (Homo sapiens) (UniProt P03372); assay: qHTS assay to identify small molecule agonists of the estrogen receptor alpha (ER-alpha) signaling pathway in the presence of an antagonist (AID 1259383; calls by dose curve; note: top concentration of the series differs between compounds; nearly all actives have a fitted effect of over 15% in size)
# How it was run: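 VM7Luc4E2 cells (endogenous full-length ER-alpha, 4×ERE-luciferase) were precultured 5 days in phenol red-free medium with 10% charcoal-stripped FBS, given 10.0nM ICI-182,780 (final), then treated with compounds at 15 concentrations for 22hr at 37C; luminescence read with ONE-Glo.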
# [6] = qHTS assay to identify small molecule agonists or antagonists of the thyroid stimulating hormone receptor (TSHR) signaling pathway - wild type cell line counter screen (AID 1259384; calls by dose curve)
# How it was run: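 Wild-type HEK293 cells were plated 18 h at 37 C/5% CO2, pin-dosed with compound plus Ro20-1724 medium, held 30 min at room temperature, then given cAMP-d2 and anti-cAMP-cryptate; fluorescence was read after 1 h. Fifteen concentrations, triplicate.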
# [7] = biological target: Thyrotropin receptor (Homo sapiens) (UniProt P16473); assay: qHTS assay to identify small molecule antagonists of the thyroid stimulating hormone receptor (TSHR) signaling pathway (AID 1259385; calls by dose curve; note: nearly all actives have a fitted effect of over 20% in size; note: potency is the fitted concentration of half-maximal effect)
# How it was run: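 TSHR-HEK293 cells were plated and held 18 h at 37C/5% CO2, then given compound plus Ro20-1724 and stimulated with TSH at 1.5 ng/mL final. After 30 min at room temperature, cAMP was detected with cAMP-d2/anti-cAMP-cryptate (1 h) by fluorescence.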
# [8] = qHTS assay to identify small molecule agonists of the estrogen receptor alpha (ER-alpha) signaling pathway in the presence of an antagonist - cell viability counter screen (AID 1259386);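 note: cells exposed to compounds for 22 h at 37 °C before the viability read; nearly all actives have a fitted effect of over 30% in size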; note: potency is the fitted concentration of half-maximal effect; for activity change, negative = cytotoxicity: series mostly up to about 92 µM
# How it was run: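 VM7Luc4E2 cells (endogenous full-length ER-alpha, 4×ERE-luciferase) were held 5 days in phenol red-free medium with 10% charcoal-stripped FBS, plated, then given 10.0nM ICI-182,780 and compounds at 15 concentrations for 22hr at 37C; viability read by CellTiter-Fluor fluorescence.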
# [9] = biological target: Progesterone receptor (Homo sapiens) (UniProt P06401); assay: qHTS assay to identify small molecule agonists of the progesterone receptor (PR) signaling pathway (AID 1346784; calls by dose curve; note: nearly all actives have a fitted effect of over 30% in size)
# How it was run: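 Beta-lactamase reporter read-out: after 16 hr compound treatment at 37C and a further 2 hr at room temperature with LiveBLAzer B/G FRET substrate, fluorescence was measured in PR-UAS-bla HEK 293T cells grown in 2% charcoal-stripped serum.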
# [10] = biological target: Progesterone receptor (Homo sapiens) (UniProt P06401); assay: qHTS assay to identify small molecule antagonists of the progesterone receptor (PR) signaling pathway (AID 1346795; active = well fitted inhibition curve with a large enough effect in the signal ratio in the repeat runs, not every such curve was filed as active; the % refers to the signal ratio; note: potency is the fitted concentration of half-maximal effect)
# How it was run: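 Read-out is fluorescence from the LiveBLAzer B/G FRET substrate, cleaved by a UAS-controlled beta-lactamase in PR-UAS-bla HEK293T cells after 16 hr exposure to compound plus 1 nM promegestone (final), followed by 2 hr at room temperature.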
# [11] = qHTS assay to identify small molecule antagonists of the progesterone receptor (PR) signaling pathway - cell viability counter screen (AID 1346798);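 note: HEK293T PR-UAS-bla cells stimulated with the agonist R5020; series mostly up to about 92 µM; nearly all actives have a fitted effect of over 50% in size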
# How it was run: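 HEK293T PR-UAS-bla, 2% charcoal-stripped FBS; 4 hr pre-plate; cpd + R5020, 16 h 37C; LiveBLAzer read first; then CellTiter-Glo 30 min RT, luminescence.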
# [12] = qHTS assay to identify small molecule agonists of the progesterone receptor (PR) signaling pathway - cell viability counter screen (AID 1346799; calls by dose curve; note: nearly all actives have a fitted effect of over 45% in size)
# How it was run: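 Luminescence from CellTiter-Glo, added after the beta-lactamase FRET read in the same wells, gave cytotoxicity in PR-UAS-bla HEK293T cells treated with compounds for 16 hr at 37C.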
# [13] = qHTS assay to identify small molecule antagonists of the TGF-beta/Smad signaling pathway - cell viability counter screen (AID 1346824); note: nearly all actives have a fitted effect of over 50% in size
# How it was run: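 SBE-bla HEK 293T cells were plated overnight at 37 C, then given compounds in DMSO plus TGF-beta1 (added as 0.25 ng/mL solution) for 5 hr. After the bla read, CellTiter-Glo was added to the same wells and luminescence read after 30 min at room temperature.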
# [14] = qHTS assay to identify small molecule agonists of the TGF-beta/Smad signaling pathway - cell viability counter screen (AID 1346829); note: nearly all actives have a fitted effect of over 45% in size; note: potency is the fitted concentration of half-maximal effect; for activity change, negative = cytotoxicity: top concentration of the series differs between compounds
# How it was run: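 CellTiter-Glo luminescence readout; SBE-bla HEK 293T cells, overnight plating, compound 5 hr at 37 C/5% CO2, then bla substrate 2 hr RT, then CellTiter-Glo 30 min RT.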
# [15] = qHTS assay to identify small molecule agonists of the TGF-beta/Smad signaling pathway (AID 1346859; active = well fitted activation curve with a large enough effect in the signal ratio in the repeat runs, not every such curve was filed as active; the % refers to the signal ratio; note: series mostly up to about 77 µM)
# How it was run: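 SBE-bla HEK 293T, 4,000 cells/well, plated o/n; cpd in DMSO, 5 hr, 37 C/5% CO2; B/G FRET substrate 2 hr RT; ex 405, em 460/530 nm.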
# [16] = biological target: Thyrotropin-releasing hormone receptor (Homo sapiens) (UniProt P34981); assay: qHTS assay to identify small molecule antagonists of the thyrotropin-releasing hormone receptor (TRHR) signaling pathway (AID 1346877; active = well fitted inhibition curve with a large enough effect in the repeat runs, not every such curve was filed as active; note: series mostly up to about 51 µM)
# How it was run: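 TRHR-expressing HEK293 cells were seeded, cultured 18 h at 37 °C, then loaded with calcium dye for 2 h. Compounds were pre-incubated 5 min at room temperature before 1 nM TRH (final) was added, and kinetic fluorescence was recorded for 3 min.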
# [17] = biological target: Thyrotropin-releasing hormone receptor (Homo sapiens) (UniProt P34981); assay: qHTS assay to identify small molecule agonists of the thyrotropin-releasing hormone receptor (TRHR) signaling pathway (AID 1346891; calls by dose curve; note: series mostly up to about 58 µM)
# How it was run: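 Intracellular calcium rise, read as fluorescence every second for 3 min, served as the agonist signal in dye-loaded HEK293 cells expressing TRHR; each compound ran at 15 concentrations in triplicate.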
# [18] = qHTS assay to identify small molecule agonists of the androgen receptor (AR) signaling pathway in the presence of an antagonist - cell viability counter screen (AID 1259379); note: nearly all actives have a fitted effect of over 25% in size; note: potency is the fitted concentration of half-maximal effect;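 for activity change, negative = cytotoxicity: MDA-kb2 human breast cancer cells carrying an MMTV luciferase reporter; series mostly up to about 92 µM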
# How it was run: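 MDA-kb2 human breast carcinoma cells (stable MMTV-luciferase, AR/GR responsive) were seeded 3,000 cells/well, pre-incubated 5 hr at 37C without CO2, then given 3.0uM nilutamide and compounds at 15 concentrations for 16 hr. Viability was read by CellTiter-Fluor fluorescence.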
# [19] = Human pregnane X receptor (PXR) small molecule agonists, qHTS cell viability counter screen (AID 1346977); note: nearly all actives have a fitted effect of over 50% in size; note: potency is the fitted concentration of half-maximal effect
# How it was run: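 PXR-Luc HepG2, 2,000 cells/well, 5% charcoal-stripped FBS; 5hr settle; cpd 24hr, 37C/5% CO2; CellTiter-Fluor at 23hr, read 1hr later (fluorescence).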
# Chain of Thyrotropin-releasing hormone receptor (Homo sapiens) (P34981 whole entry, looked up): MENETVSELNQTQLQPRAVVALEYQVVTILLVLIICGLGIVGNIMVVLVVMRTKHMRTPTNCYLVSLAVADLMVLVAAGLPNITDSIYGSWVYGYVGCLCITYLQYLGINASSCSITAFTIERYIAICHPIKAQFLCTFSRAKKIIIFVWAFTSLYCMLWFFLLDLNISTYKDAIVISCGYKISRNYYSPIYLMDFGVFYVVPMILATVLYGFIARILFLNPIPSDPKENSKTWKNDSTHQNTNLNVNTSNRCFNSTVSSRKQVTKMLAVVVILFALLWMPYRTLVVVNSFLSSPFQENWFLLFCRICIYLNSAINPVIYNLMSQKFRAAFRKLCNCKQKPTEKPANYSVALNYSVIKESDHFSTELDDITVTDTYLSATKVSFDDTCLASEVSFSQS
# Chain of Progesterone receptor (Homo sapiens) (P06401 whole entry, looked up): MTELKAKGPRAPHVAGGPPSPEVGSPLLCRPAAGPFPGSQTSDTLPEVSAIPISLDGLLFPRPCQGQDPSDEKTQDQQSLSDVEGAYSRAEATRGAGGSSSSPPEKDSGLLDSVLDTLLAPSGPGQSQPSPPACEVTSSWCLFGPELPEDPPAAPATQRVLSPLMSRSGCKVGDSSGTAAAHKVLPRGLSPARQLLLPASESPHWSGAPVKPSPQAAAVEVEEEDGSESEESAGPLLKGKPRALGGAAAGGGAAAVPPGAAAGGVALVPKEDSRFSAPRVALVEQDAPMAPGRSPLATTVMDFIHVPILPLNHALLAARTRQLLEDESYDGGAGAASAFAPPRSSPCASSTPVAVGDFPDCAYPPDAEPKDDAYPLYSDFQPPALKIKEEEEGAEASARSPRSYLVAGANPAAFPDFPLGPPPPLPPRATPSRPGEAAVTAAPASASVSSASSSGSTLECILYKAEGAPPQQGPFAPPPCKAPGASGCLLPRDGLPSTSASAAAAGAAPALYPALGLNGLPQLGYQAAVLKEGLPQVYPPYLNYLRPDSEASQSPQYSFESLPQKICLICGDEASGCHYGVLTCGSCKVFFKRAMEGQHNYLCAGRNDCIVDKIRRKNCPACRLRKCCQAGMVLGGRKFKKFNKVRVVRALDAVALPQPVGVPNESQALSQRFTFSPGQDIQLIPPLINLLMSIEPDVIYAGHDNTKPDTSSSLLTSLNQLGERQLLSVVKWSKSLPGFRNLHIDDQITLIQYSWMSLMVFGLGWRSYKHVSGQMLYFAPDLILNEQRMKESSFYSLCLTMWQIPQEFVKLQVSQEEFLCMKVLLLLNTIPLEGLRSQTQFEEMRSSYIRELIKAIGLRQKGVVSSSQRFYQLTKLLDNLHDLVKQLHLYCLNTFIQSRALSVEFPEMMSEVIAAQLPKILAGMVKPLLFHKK
# Chain of Estrogen receptor (Homo sapiens) (P03372 whole entry, looked up): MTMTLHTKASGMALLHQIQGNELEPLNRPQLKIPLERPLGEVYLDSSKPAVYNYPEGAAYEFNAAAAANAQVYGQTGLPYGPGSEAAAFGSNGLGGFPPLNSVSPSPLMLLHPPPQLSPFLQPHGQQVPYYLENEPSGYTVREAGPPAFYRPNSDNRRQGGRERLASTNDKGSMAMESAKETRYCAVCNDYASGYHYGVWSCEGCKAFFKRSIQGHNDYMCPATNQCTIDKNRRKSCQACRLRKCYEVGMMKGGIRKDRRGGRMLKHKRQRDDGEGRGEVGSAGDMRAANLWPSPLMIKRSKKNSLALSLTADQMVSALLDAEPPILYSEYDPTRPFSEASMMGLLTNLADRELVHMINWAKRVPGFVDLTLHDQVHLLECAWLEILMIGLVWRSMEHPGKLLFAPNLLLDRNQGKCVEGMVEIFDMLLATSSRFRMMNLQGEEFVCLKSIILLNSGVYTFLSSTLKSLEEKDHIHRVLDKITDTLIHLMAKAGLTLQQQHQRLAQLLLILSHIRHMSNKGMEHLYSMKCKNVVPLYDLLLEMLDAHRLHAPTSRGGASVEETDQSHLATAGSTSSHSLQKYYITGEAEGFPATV
# Chain of Thyrotropin receptor (Homo sapiens) (P16473 whole entry, looked up): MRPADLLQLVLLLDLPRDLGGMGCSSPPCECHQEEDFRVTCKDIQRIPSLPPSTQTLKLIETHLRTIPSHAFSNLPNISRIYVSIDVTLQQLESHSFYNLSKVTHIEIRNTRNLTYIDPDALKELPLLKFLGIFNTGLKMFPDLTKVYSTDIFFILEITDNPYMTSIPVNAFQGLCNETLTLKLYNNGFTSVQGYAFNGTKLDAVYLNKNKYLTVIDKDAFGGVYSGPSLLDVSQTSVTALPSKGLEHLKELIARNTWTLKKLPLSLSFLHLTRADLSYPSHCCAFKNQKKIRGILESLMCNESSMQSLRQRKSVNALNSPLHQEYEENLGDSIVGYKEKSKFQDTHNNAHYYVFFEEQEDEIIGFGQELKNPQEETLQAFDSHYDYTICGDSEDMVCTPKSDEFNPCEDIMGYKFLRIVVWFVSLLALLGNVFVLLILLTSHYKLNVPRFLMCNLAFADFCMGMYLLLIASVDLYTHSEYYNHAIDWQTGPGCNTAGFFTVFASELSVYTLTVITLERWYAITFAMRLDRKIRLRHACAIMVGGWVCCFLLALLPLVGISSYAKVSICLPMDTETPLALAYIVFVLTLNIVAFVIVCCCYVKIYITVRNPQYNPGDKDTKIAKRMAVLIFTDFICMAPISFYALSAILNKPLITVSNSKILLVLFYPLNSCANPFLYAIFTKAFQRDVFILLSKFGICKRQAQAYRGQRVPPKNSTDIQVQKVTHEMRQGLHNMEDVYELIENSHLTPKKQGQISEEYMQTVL
# Chain of Estrogen receptor beta (Homo sapiens) (Q92731 whole entry, looked up): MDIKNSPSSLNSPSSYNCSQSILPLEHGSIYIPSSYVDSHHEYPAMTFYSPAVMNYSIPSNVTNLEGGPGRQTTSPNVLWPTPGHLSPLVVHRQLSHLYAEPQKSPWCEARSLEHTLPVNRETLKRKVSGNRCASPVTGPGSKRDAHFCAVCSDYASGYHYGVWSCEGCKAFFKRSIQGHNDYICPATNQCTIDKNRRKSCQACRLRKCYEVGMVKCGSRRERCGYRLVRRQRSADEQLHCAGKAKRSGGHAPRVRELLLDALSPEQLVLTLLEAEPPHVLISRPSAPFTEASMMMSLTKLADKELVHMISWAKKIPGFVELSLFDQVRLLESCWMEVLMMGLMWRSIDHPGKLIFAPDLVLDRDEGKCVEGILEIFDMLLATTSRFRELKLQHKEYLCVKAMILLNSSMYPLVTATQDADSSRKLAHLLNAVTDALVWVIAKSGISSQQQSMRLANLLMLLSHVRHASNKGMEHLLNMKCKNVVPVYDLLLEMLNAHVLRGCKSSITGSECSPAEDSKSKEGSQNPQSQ
structure (smiles),measurement,setting,value
CCc1cc(C)cc(CC)c1-c1c(OC(=O)C(C)(C)C)n2n(c1=O)CCOCC2,Potency,[1],inactive
same,Potency,[2],inactive
same,Potency,[3],inactive
same,Potency,[4],inactive
same,Potency,[5],inactive
same,outcome,[6],inactive
same,Potency,[7],inactive
same,Potency,[8],34.4 µM (active)
same,Potency,[9],inactive
same,Potency,[10],inactive
same,Potency,[11],inactive
same,Potency,[12],inactive
same,Potency,[13],inactive
same,Potency,[14],inactive
same,outcome,[15],inactive
same,Potency,[16],inactive
same,Potency,[17],inactive
c1ccc2c(c1)[nH]c1cnccc12,Potency,[1],inactive
same,Potency,[2],inactive
same,Potency,[18],inactive
same,Potency,[4],inactive
same,Potency,[5],inactive
same,outcome,[6],inactive
same,Potency,[7],inactive
same,Potency,[8],inactive
same,Potency,[9],inactive
same,Potency,[10],27.3 µM (active)
same,Potency,[11],inactive
same,Potency,[12],inactive
same,Potency,[13],inactive
same,outcome,[15],inactive
same,Potency,[16],inactive
same,Potency,[17],inactive
same,Potency,[19],inactive
N#CNC#N,Potency,[1],inactive
same,Potency,[2],inactive
same,Potency,[18],inactive
same,Potency,[3],inactive
same,outcome,[6],inactive
same,Potency,[7],inactive
same,Potency,[8],inactive
same,Potency,[9],inactive
same,Potency,[11],inactive
same,Potency,[12],inactive
same,Potency,[13],inactive
same,outcome,[15],inactive
same,Potency,[16],inactive
same,Potency,[17],inactive
same,Potency,[19],inactive
ClCc1ccccc1CCl,Potency,[1],inactive
same,Potency,[2],inactive
same,Potency,[18],61.1 µM (active)
same,Potency,[4],inactive
same,Potency,[5],inactive
same,outcome,[6],inactive
same,Potency,[7],inactive
same,Potency,[8],inactive
same,Potency,[9],inactive
same,Potency,[10],inactive
same,Potency,[11],inactive
same,Potency,[12],inactive
same,Potency,[13],inactive
same,Potency,[14],inactive
same,outcome,[15],inactive
same,Potency,[16],inactive
same,Potency,[17],inactive
same,Potency,[19],inactive
c1ccc2c(c1)OCC(C1=NCCN1)O2 (stereo not given),Potency,[1],inactive
same,Potency,[2],11.9 µM (active)
same,Potency,[18],inactive
same,Potency,[4],inactive
same,Potency,[5],inactive
same,outcome,[6],inactive
same,Potency,[7],inactive
same,Potency,[8],inactive
same,Potency,[9],inactive
same,Potency,[11],inactive
same,Potency,[12],inactive
same,Potency,[13],inactive
same,outcome,[15],inactive
same,Potency,[16],inactive
same,Potency,[17],inactive
same,Potency,[19],26.6 µM (active)
Clc1ccc(C(c2ccc(Cl)cc2)C(Cl)(Cl)Cl)cc1,Potency,[1],inactive
same,Potency,[2],13.7 µM (active) and 7.5 µM (active)
same,Potency,[18],inactive
same,Potency,[3],61.6 µM (active) and 54.5 µM (active)
same,Potency,[4],inactive
same,outcome,[6],inactive
same,Potency,[7],30.9 µM (active) and 54.5 µM (active)
same,Potency,[8],inactive
same,Potency,[10],7.7 µM (active) and 5.96 µM (active)
same,Potency,[11],inactive
same,Potency,[13],inactive
same,Potency,[14],55.3 µM (active) and inactive
same,Potency,[16],inactive
same,Potency,[17],inactive
same,Potency,[19],inactive
Brc1c(Br)c(Br)c(Oc2c(Br)c(Br)c(Br)c(Br)c2Br)c(Br)c1Br,activation,[1],9.23% [at 19 µM] (inactive)
same,"activity, negative = inhibition",[2],-4.25% [at 19 µM] (inactive)
same,"activity change, negative = cytotoxicity",[18],4.12% [at 19 µM] (inactive)
same,"activity change, negative = cytotoxicity",[3],-3.73% [at 19 µM] (inactive)
same,"activity change, negative = cytotoxicity",[4],4.03% [at 19 µM] (inactive)
same,cAMP activity change,[6],-3.73% [at 18.9 µM] (inactive)
same,"activity change, negative = inhibition",[7],0.486% [at 19 µM] (inactive)
same,"activity change, negative = cytotoxicity",[8],-0.0832% [at 19 µM] (inactive)
same,activation,[9],-1.27% [at 19 µM] (inactive)
same,"activity change, negative = inhibition",[10],0.347% [at 18.9 µM] (inactive)
same,"activity change, negative = cytotoxicity",[11],-6.81% [at 18.9 µM] (inactive)
same,"activity change, negative = cytotoxicity",[12],-0.672% [at 19 µM] (inactive)
same,"viability change, negative = cytotoxic",[13],12.3% [at 15.8 µM] (inactive)
same,activation,[15],4.57% [at 15.8 µM] (inactive)
same,"activity, negative = inhibition",[16],2.65% [at 10.5 µM] (inactive)
same,activation,[17],-0.444% [at 11.8 µM] (inactive)
same,"activity change, negative = cytotoxicity",[19],1.58% [at 19 µM] (inactive)
